Reference: PubChem BioAssay
Results filed as inconclusive are left out. The source made the active and inactive calls.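 How the source made its calls, unless noted: active means cell viability at or below a set limit in both duplicate runs, the limit being the all-compound median minus 4 SD (cut at about 23% in these data, passing the limit was not always enough); inconclusive means no clear call, values can overlap the other calls; inactive means the rest.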

What was measured:
[1] = reducers of endogenous Her2 protein level, primary screen, SKBR3 breast tumor cells, AlphaScreen, ATP viability (AID 461;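 active means Her2 level under about 52% in both replicate screens, with viability over 70% of control, limit read from the data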;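 on Her2 level: lower value means less Her2 protein in the cells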;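 on viability: percent of carrier control wells set as 100% viability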); settings: 18-24 h, measured here: SKBR3 viability, ATP luminescence, at 10 µM
[2] = biological target: Receptor tyrosine-protein kinase erbB-2 (Homo sapiens) (UniProt P04626); assay: as above; settings: 18-24 h, at 10 µM, stronger effect = lower value
Chain of Receptor tyrosine-protein kinase erbB-2 (Homo sapiens) (P04626 whole entry, looked up): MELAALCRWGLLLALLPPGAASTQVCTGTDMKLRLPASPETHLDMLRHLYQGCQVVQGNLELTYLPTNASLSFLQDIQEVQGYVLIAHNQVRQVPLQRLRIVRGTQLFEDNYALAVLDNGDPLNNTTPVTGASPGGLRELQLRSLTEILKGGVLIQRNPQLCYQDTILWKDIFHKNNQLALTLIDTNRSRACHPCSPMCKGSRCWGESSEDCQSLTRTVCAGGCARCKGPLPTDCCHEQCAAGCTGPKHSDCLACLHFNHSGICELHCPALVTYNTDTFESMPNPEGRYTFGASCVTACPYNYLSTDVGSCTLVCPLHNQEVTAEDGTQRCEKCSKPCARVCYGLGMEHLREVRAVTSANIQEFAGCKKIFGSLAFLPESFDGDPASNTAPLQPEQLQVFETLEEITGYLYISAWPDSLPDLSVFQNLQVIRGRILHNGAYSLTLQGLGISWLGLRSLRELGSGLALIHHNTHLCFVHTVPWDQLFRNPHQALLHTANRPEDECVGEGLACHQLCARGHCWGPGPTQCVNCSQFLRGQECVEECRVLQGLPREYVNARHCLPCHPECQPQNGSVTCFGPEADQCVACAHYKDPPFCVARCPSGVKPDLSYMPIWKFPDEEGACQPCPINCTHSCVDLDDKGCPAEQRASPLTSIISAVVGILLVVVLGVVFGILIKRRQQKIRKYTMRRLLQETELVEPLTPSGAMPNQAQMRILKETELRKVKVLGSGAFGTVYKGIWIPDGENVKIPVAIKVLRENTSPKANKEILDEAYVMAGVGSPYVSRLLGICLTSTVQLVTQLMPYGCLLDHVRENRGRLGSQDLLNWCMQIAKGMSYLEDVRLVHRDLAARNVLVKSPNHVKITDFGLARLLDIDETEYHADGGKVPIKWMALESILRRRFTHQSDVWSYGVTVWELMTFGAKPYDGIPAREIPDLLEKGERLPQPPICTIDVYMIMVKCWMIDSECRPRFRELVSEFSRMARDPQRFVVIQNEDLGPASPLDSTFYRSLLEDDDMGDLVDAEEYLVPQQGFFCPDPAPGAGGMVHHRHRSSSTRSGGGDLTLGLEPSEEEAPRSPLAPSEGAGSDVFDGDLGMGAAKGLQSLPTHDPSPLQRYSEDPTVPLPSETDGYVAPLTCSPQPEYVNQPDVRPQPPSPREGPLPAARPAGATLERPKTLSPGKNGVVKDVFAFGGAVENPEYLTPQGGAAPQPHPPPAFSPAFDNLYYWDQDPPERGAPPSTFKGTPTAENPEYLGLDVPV

[3] = SK-BR-3 cell growth inhibitors, pilot screen, 24 h, human (AID 572;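 active means viability at or below 10% of carrier control in both of two separate runs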;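 further: compound exposure lasted between 18 and 24 h rather than exactly 24 h; 100% = carrier-treated control wells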); settings: SK-BR-3 viability, CellTiter-Glo luminescence, at 10 µM, stronger effect = lower value
[4] = HUVEC growth inhibition – cell-based, human, primary screen (AID 575;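 active means viability at or below 30% in both replicate assays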;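 further: 100% = median of untreated cell wells with 0.1% DMSO on each plate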); settings: HUVEC proliferation, CellTiter-Glo luminescence, 72 h; at 10 µM; stronger effect = lower value
[5] = growth inhibitors of H69AR lung tumor, primary screen, human, duplicate replicates (AID 580;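 active means viability at or under a set limit in both replicates, limit being median viability minus 3 SD, cut at about 48% in these data, passing the limit was not always enough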;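 further: 100% = mean luminescence of untreated wells and 0% = no signal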); settings: H69AR lung tumor cells viability, ATP luminescence, 72 h; at 10 µM; stronger effect = lower value
[6] = reversal of MRP1-mediated doxorubicin resistance, pilot screen, H69AR cells, doxorubicin co-treatment (AID 601;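 active means viability loss from added drug above about 55%, and viability with drug at most 40%, in both replicates, limit read from the data, passing the limit was not always enough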); settings: CellTiter-Glo, 72 h, at 10 µM; for differential viability (reversal): stronger effect = higher value
[7] = 384-well plate pilot, post-Golgi transport modulator project, inhibition of yeast transport mutant growth (AID 636; in the data active means inhibition above about 31%); settings: absorbance 615 nm, about 18 h, stronger effect = higher value
[8] = growth suppression of yeast trafficking mutant, preliminary HTS, modulators of trafficking downstream of Golgi apparatus project, 1536-format plate, OD 615 nm (AID 637; in the data active means inhibition above about 30%); settings: yeast transport mutant growth, absorbance 615 nm, 18 h; stronger effect = higher value
[9] = OD615 S. cerevisiae growth inhibition, permissive medium, pilot counter-assay, permissive growth control for S. cerevisiae lifespan shortening project (AID 705;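 active means growth inhibition above 25% in both replicates, a cutoff set 3 SD above the mean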); settings: OD615, 24 h, at 10 µM, stronger effect = higher value
[10] = Restrictive medium S. cerevisiae growth inhibition, OD615, pilot screen of yeast lifespan reduction project, restrictive growth control (AID 706;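 active means growth inhibition above a set limit, 3 SD over mean compound inhibition, in both replicates, cut at about 43% in these data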;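 further: modified DeaD lifespan yeast strain shifted to restrictive glucose medium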); settings: OD615, 48 h, at 10 µM, stronger effect = higher value
[11] = viability gain of MRP-1-high H69AR cells under doxorubicin, pilot screen, MRP-1 activator project, CellTiter-Glo, duplicate (AID 807;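 active means viability increase at or above a cutoff of the median across tested compounds plus 3 SD, cut at about 8.5% in these data, passing the limit was not always enough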;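 further: compound pretreatment 18-22 h then 72 h combined with doxorubicin; 0% = doxorubicin alone and 100% = vehicle without doxorubicin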); settings: H69AR viability with doxorubicin, CellTiter-Glo luminescence; at 10 µM; stronger effect = higher value
[12] = growth suppression of beta-catenin knockout HCT116, pilot screen, human colon tumor cells (AID 823); settings: CellTiter-Glo, 60 h, at 10 µM, stronger effect = lower value;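 further: 0% = wells killed by 20 µM Hyamine and 100% = untreated DMSO cell wells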
[13] = growth suppression of PTEN-deleted HCT116, pilot screen, cell-based, HCT116 clonal line, CellTiter-Glo (AID 824;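 active means viability at or below 27.92% in each of two runs, the all-compound median minus 4 SD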;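 further: 0% = 20 µM Hyamine control and 100% = vehicle cell control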); settings: 60 h, at 10 µM, stronger effect = lower value
[14] = inhibitors of the yeast RAM network, pilot screen, dse1pr::URA3 reporter, 5-FOA selection (AID 869;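 active means inhibition over a set limit, the all-compound mean plus 3 SD, in both replicate runs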;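 further: 0% = DMSO wells with no growth and 100% = 10 µM 1-NA-PP1 with full growth; RAM network block rescues cells from 5-FOA so hits raise OD615 growth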); settings: S. cerevisiae dse1pr::URA3 5-FOA growth, OD615, 2 d; at 10 µM; stronger effect = higher value; strain carries analog-sensitive mutant Cbk1 kinase
[15] = RAM signaling pathway blockade in yeast – S. cerevisiae, Pdr1DBD-CYC8 efflux-inhibited sensitized strain, primary screen (AID 1298;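 active means RAM network inhibition above 8.4% in each of two replicates, 3 SD over the compound average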;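 further: 0% = DMSO untreated cells without growth and 100% = 10 µM 1-NA-PP1 full growth; higher means more yeast growth rescued from 5-FOA killing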); settings: S. cerevisiae cbk1-as DSE1-URA3 strain, 5-FOA growth OD615, 2 d; at 50 µM; stronger effect = higher value
[16] = H69AR cells + 2 uM doxorubicin, measured here: viability with 2 uM doxorubicin, stronger effect = lower value
[17] = H69AR cells, compound alone cytotoxicity

Cc1ccc(-c2cc(C(=O)Nc3cc(C)on3)c3ccccc3n2)c(C)c1
77.5%: viability [1]
84.7%: viability [6, 17]
89.9%: viability [6, 16]
inactive: Her2 level [2] 99.5% | viability [3] 77.5% | viability [4] 96% | viability [5] 84.7% | differential viability (reversal) ([6]; H69AR cells + 2 uM doxorubicin) -5.17% | inhibition [7] -4.67% | inhibition [8] 3.67% | growth inhibition [9] -8.89% | growth inhibition [10] -8.38% | viability increase [11] -0.76% | viability [12] 87.4% | viability [13] 82.4% | inhibition [14] 1.68% | RAM network inhibition [15] 7.01%

CC1=C(C(N)=O)C(c2ccccn2)n2nc(-c3ccccc3Cl)nc2N1 (stereo unspecified)
98%: viability [1]
91.6%: viability [6, 17]
inactive: Her2 level [2] 114% | viability [3] 98% | viability [4] 103% | viability [5] 91.6% | differential viability (reversal) ([6]; H69AR cells + 2 uM doxorubicin) 6.15% | inhibition [7] -2% | inhibition [8] -4.17% | growth inhibition [9] -13.8% | growth inhibition [10] -3.02% | viability increase [11] -2.25% | viability [12] 101% | viability [13] 91.7% | inhibition [14] 1% | RAM network inhibition [15] 3.22%
85.4%: viability [6, 16]

Cc1ccc(C(=O)NC(Cc2c[nH]c3ccccc23)C(=O)O)o1 (stereo unspecified)
87.1%: viability [6, 16]
inactive: Her2 level [2] 130% | viability [3] 95.5% | viability [4] 87.3% | viability [5] 88.9% | differential viability (reversal) ([6]; H69AR cells + 2 uM doxorubicin) 1.82% | inhibition [7] 1.95% | inhibition [8] -5% | growth inhibition [9] 1.54% | growth inhibition [10] -2.65% | viability increase [11] -3.09% | viability [12] 96.2% | viability [13] 96.4% | inhibition [14] 1.82% | RAM network inhibition [15] 6.26%
95.5%: viability [1]
88.9%: viability [6, 17]
